# Assay results from the supplement of paper PMC8728848.
# The full list was thinned out, with the strongest signals kept by preference.
# Tests used:
# Assay in all cases: glycan array binding signal (z-score within array); higher = stronger binding
# Settings in all cases: glycan notation: IUPAC condensed, linker removed
# [1] = target: Fuc(a1-2)Gal(b1-3)[Fuc(a1-4)]GlcNAc(b1-2)Man(a1-3)[Fuc(a1-2)Gal(b1-3)[Fuc(a1-4)]GlcNAc(b1-2)Man(a1-3)]Man(b1-4)GlcNAc(b1-4)GlcNAc
# Method in brief: (§1)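 The binding signal is a Z-score computed within each array. Data were drawn from 3228 arrays in the Consortium for Functional Glycomics database, restricted to those with a known protein sequence. Scores were averaged over arrays of the same protein sequence at different concentrations or buffers, and over linkers, and negative values can be taken as non-binding.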
# [2] = target: Fuc(a1-2)Gal(b1-4)Glc
# Method in brief: as §1
# [3] = target: Fuc(a1-2)Gal(b1-4)GlcNAc(b1-2)[Fuc(a1-2)Gal(b1-4)GlcNAc(b1-4)]Man(a1-3)[Fuc(a1-2)Gal(b1-4)GlcNAc(b1-2)Man(a1-6)]Man(b1-4)GlcNAc(b1-4)GlcNAc
# Method in brief: as §1
# [4] = target: Fuc(a1-2)Gal(b1-4)GlcNAc(b1-6)GalNAc
# Method in brief: as §1
# [5] = target: Fuc(a1-2)Gal(b1-4)[Fuc(a1-3)]GlcNAc(b1-2)Man(a1-3)[Fuc(a1-2)Gal(b1-4)[Fuc(a1-3)]GlcNAc(b1-2)Man(a1-6)]Man(b1-4)GlcNAc(b1-4)[Fuc(a1-6)]GlcNAc
# Method in brief: as §1
# [6] = target: Fuc(a1-2)[Gal(a1-3)]Gal(b1-3)GlcNAc(b1-2)Man(a1-3)[Fuc(a1-2)[Gal(a1-3)]Gal(b1-3)GlcNAc(b1-2)Man(a1-6)]Man(b1-4)GlcNAc(b1-4)GlcNAc
# Method in brief: as §1
# [7] = target: Fuc(a1-2)[Gal(a1-3)]Gal(b1-4)GlcNAc(b1-2)Man
# Method in brief: as §1
# [8] = target: Fuc(a1-3)GlcNAc
# Method in brief: as §1
# [9] = target: Fuc(a1-3)[Gal3S(b1-4)]GlcNAc6S
# Method in brief: as §1
# [10] = target: Fuc(b1-3)GlcNAc
# Method in brief: as §1
# [11] = target: Gal(a1-3)Gal(b1-4)GlcNAc(b1-2)Man(a1-3)[Gal(a1-3)Gal(b1-4)GlcNAc(b1-2)Man(a1-6)]Man(b1-4)GlcNAc(b1-4)GlcNAc
# Method in brief: as §1
# [12] = target: Gal(a1-3)GalNAc
# Method in brief: as §1
# [13] = target: Gal(a1-4)Gal(b1-3)GlcNAc(b1-2)Man(a1-3)[Gal(a1-4)Gal(b1-3)GlcNAc(b1-2)Man(a1-6)]Man(b1-4)GlcNAc(b1-4)GlcNAc
# Method in brief: as §1
# [14] = target: Gal(a1-4)Gal(b1-4)GlcNAc
# Method in brief: as §1
# [15] = target: Gal(a1-4)Gal(b1-4)GlcNAc(b1-2)Man(a1-3)[Gal(a1-4)Gal(b1-4)GlcNAc(b1-2)Man(a1-6)]Man(b1-4)GlcNAc(b1-4)GlcNAc
# Method in brief: as §1
# [16] = target: Gal(a1-4)Gal(b1-4)GlcNAc(b1-3)Gal(b1-4)Glc
# Method in brief: as §1
# [17] = target: Gal(a1-6)Glc
# Method in brief: as §1
# [18] = target: Gal(b1-2)Gal
# Method in brief: as §1
# [19] = target: Gal(b1-3)Gal(b1-4)GlcNAc
# Method in brief: as §1
# [20] = target: Gal(b1-3)GalNAc(a1-3)[Fuc(a1-2)]Gal(b1-4)Glc
# Method in brief: as §1
# [21] = target: Gal(b1-3)GalNAc(a1-3)[Fuc(a1-2)]Gal(b1-4)GlcNAc
# Method in brief: as §1
# [22] = target: Gal(b1-3)GalNAc(b1-4)Gal(b1-4)Glc
# Method in brief: as §1
# [23] = target: Gal(b1-3)GlcNAc(b1-3)Gal(b1-4)GlcNAc(b1-6)[Gal(b1-3)GlcNAc(b1-3)]Gal(b1-4)Glc
# Method in brief: as §1
# [24] = target: Gal(b1-3)[Fuc(a1-4)]GlcNAc(b1-2)Man
# Method in brief: as §1
# [25] = target: Gal(b1-4)GlcNAc(b1-2)Man
# Method in brief: as §1
# [26] = target: Gal(b1-4)GlcNAc(b1-2)[Gal(b1-4)GlcNAc(b1-6)]Man(a1-6)[Gal(b1-4)GlcNAc(b1-2)Man(a1-3)]Man(b1-4)GlcNAc(b1-4)GlcNAc
# Method in brief: as §1
# [27] = target: Gal(b1-4)GlcNAc(b1-3)Gal(b1-3)GlcNAc
# Method in brief: as §1
binder,measurement,setting,value
"Epa6 (Candida glabrata), Q6DTM7_CANGB (protein) MGSSHHHHHHSSGLVPRGSHMKDDYSSSLSNNNLGWTDPTEFPLGCSPNVTTPKNGLSMELYSYDYLKSGSNPCWDAAYLDPNYPRTGYKSHRLLAKVENVAGNINFYYHAPMGCTSLFDTLPQAYNYRTPLTMTNFTMLLYGYFKPKVTGYHTFTISADDLLFVNFGAGNAFDCCKRESSADDFGNYQAYAVWGSQTAKDDLTVHLDAGLYYPIRIFFNNRDNDGALSLTLKTESDPNPVIDFSDYFYSFDDTKDGCPGLVSYDTS",glycan array binding signal (z-score),[1],-0.229
same,glycan array binding signal (z-score),[2],-0.123
same,glycan array binding signal (z-score),[3],-0.318
same,glycan array binding signal (z-score),[4],-0.062
same,glycan array binding signal (z-score),[5],-0.257
same,glycan array binding signal (z-score),[6],0.454
same,glycan array binding signal (z-score),[7],0.197
same,glycan array binding signal (z-score),[8],-0.304
same,glycan array binding signal (z-score),[9],-0.263
same,glycan array binding signal (z-score),[10],-0.331
same,glycan array binding signal (z-score),[11],3.7
same,glycan array binding signal (z-score),[12],4.17
same,glycan array binding signal (z-score),[13],6.23
same,glycan array binding signal (z-score),[14],4.65
same,glycan array binding signal (z-score),[15],4.02
same,glycan array binding signal (z-score),[16],4.42
same,glycan array binding signal (z-score),[17],8.63
same,glycan array binding signal (z-score),[18],6.14
same,glycan array binding signal (z-score),[19],10
same,glycan array binding signal (z-score),[20],4.95
same,glycan array binding signal (z-score),[21],5.98
same,glycan array binding signal (z-score),[22],3.9
same,glycan array binding signal (z-score),[23],0.257
same,glycan array binding signal (z-score),[24],-0.112
same,glycan array binding signal (z-score),[25],-0.283
same,glycan array binding signal (z-score),[26],-0.198
same,glycan array binding signal (z-score),[27],-0.26
